# Screens deposited in PubChem BioAssay by National Center for Advancing Translational Sciences (NCATS).
# A selection: hits, their analogues and other compounds. The true share with any hit is near 19%.
# DT40 TDP1 no CPT – qHTS for Inhibitors of human tyrosyl-DNA phosphodiesterase 1 (TDP1): qHTS in cells in absence of CPT; DT40 Tdp1-/- hTDP1 cells, no CPT, ATP luminescence, 48 h; Potency, µM (top dose mostly 46.2 µM), inactives show top-dose activity change, negative = growth inhibition, actives largely listed as inhibitors; 420,000 compounds, 15% hits; also: potency is read from the fitted curve at half-maximal effect; nearly all actives have a fitted effect of over 55% in size
#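 A cellular qHTS used chicken DT40 cells lacking endogenous Tdp1 but carrying stably transfected human TDP1. Compounds were applied without camptothecin, and cell growth kinetics were judged by ATP-dependent luminescence after ≥48 hr.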
# HT1080NT lethal – kills 2HG-producing HT-1080-NT fibrosarcoma cells | HT-1080-NT fibrosarcoma viability, CellTiter-Glo ATP luminescence, 48 h | 360,000 compounds, 1.6% hits | Potency, µM (titrated, usually from 46.1 µM), for inactives: at the highest dose activity, negative = less viability, actives largely listed as cytotoxic | AID 686970;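 also: NT is the 2HG producing partner of a matched IDH1 knockdown line; potency is read from the fitted curve at half-maximal effect; 0% = DMSO-treated cells and -100% = media-only wells without cells; nearly all actives have a fitted effect of over 55% in size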
#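 Fibrosarcoma NT cells, 750 per well in 5% FBS RPMI, were exposed to compound for 48 hours. Viability: CellTiter-Glo luminescence.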
# TDP1 cell CPT – growth inhibition of DT40 Tdp1-/-;hTDP1 cells with camptothecin (screen for TDP1 inhibitors) | AID 686979 | chicken DT40 Tdp1-/-;hTDP1 cells + 20 nM CPT, ATP luminescence, 48 h | Potency, µM (series often up to 46.2 µM), inactives show at the highest dose activity change, negative = growth inhibition, usual class: inhibitors | 420,000 compounds, 12% hits; also: potency is read from the fitted curve at half-maximal effect; nearly all actives have a fitted effect of over 55% in size
#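 Chicken DT40 Tdp1-/- cells complemented with human TDP1, 400 cells/well, exposed to compounds plus 20 nM camptothecin for at least 48 h at 37 C; viability read as ATP content by CellTiter-Glo luminescence.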
# uPA generation – blocks generation of uPA at the cell surface | 330,000 compounds, 0.31% hits | AID 540303 | cell surface uPA generation assay, qHTS | Potency, µM (series often up to 38.3 µM), for the others: top-dose activity change, negative = inhibition, actives largely listed as inhibitors; active = well fitted inhibition curve with a large enough effect; inconclusive = small, poorly fitted or top-dose-only effect; inactive = no such curve, though single readings can be large or run the other way; tested in mouse RAW 264.7 cells; also: potency is read from the fitted curve at half-maximal effect; nearly all actives have a fitted effect of over 55% in size
# IL-1B inflam inh – blocks inflammasome-driven IL-1 beta release | THP-1 LPS/ATP IL-1B secretion, AlphaLISA, 16 h; hits give low values | activity change, % at 57.5 µM | 360,000 compounds, 4.7% hits; in the data active = activity change below about -50%; inconclusive = mostly about -30% to -49%
#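 Secreted IL-1B measured by AlphaLISA bead assay after 16 h compound exposure of THP-1 cells; compounds (final up to 57.5 uM) added 1 h before LPS (250 ng/mL) and ATP (1.25 mM) stimulation; lower signal means less secretion.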
# HT1080 IDH1KD tx – toxicity to HT-1080 IDH1 knockdown cells (counter line). HT-1080 IDH1 knockdown viability, ATP luminescence, 48 h. Potency, µM (series often up to 46.1 µM), inactives show at the highest dose activity, negative = toxicity, usual class: cytotoxic. 360,000 compounds, 2% hits. AID 686971;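 also: potency is read from the fitted curve at half-maximal effect; 0% = DMSO wells and -100% = cell-free medium wells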
#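 After a 2 h attachment period, IDH1KD HT-1080 cells took pin-transferred compound for 48 h at 37 °C; ATP-based luminescence after 10 min room-temperature reagent incubation reported viability.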
# Numbers without * were called inactive; ? = inconclusive; . = not tested or not shown; [ ] = remark or other dose. Unless noted, calls follow the shape of the dose curve; as a rule, active = well fitted curve in the direction sought with a large enough effect; inconclusive = small, poorly fitted or top-dose-only effect, or another doubt; inactive = no such curve, though single readings can be large; an effect the other way counts as inactive or inconclusive. Unless noted, % is scaled to controls: 0 for no effect and ±100 for the full control effect.
SMILES,DT40 TDP1 no CPT,HT1080NT lethal,TDP1 cell CPT,uPA generation,IL-1B inflam inh,HT1080 IDH1KD tx
O=C(C[n+]1ccccc1)Nc1ccccc1,-0.7%,14.7%,3.3%,-5.7%,-26.5,11.0%
Cc1ccc(CN2CCN(CC(=O)NCc3ccccc3Cl)C2=O)cc1,-8.5%,.,0.8%,.,.,.
Cc1cc(OCC(=O)OCC(=O)Nc2ccc(Cl)cn2)ccc1Cl,9.2%,-2.3%[9.24 µM],6.2%,8.0%,11.8,0.2%
COC(=O)c1ccc(NC(=O)c2cc(-c3ccncc3)nc3ccccc23)cc1,?,?,?,-23.8%,42.2,?
COc1ccc(Br)c(Cn2c(C)c(C(=O)NCc3ccc(F)cc3)sc2=O)c1,?,-11.0%,?,.,?,-19.6%
O=C(O)CN1C(=O)/C(=C\c2ccccc2OCc2ccccc2)SC1=S,6.6%,4.3%,-4.3%,.,25.6,7.0%
CCOCCCNC(=O)Cn1nc(CC)n2c(cc3c(OC)cccc32)c1=O,-0.7%,.,-10.3%,.,.,.
COc1ccccc1OC(C)C(=O)N1CCN(CCc2ccccn2)CC1 (configuration not stated),-22.5%,.,6.2%,.,.,.
CC1(Cc2cc(Cl)ccc2C(F)(F)F)C(=O)Nc2cc(C(F)(F)F)ccc21 (configuration not stated),14.6µM*,?,23.1µM*,.,19.6,20.6µM*
COc1ccc(OC)c(S(=O)(=O)Nc2cc3c(cc2N2CCCC2)n(C)c(=O)c(=O)n3C)c1,23.1µM*,-4.2%,20.6µM*,0.7%,-6.4,7.2%
Cc1ccc(S(=O)(=O)N(C)C[C@H]2OCCCC[C@@H](C)Oc3ccc(N(C)C)cc3C(=O)N([C@H](C)CO)C[C@@H]2C)cc1,20.6µM*,-3.7%,?,.,4.1,-8.3%
COc1cc(NC(=O)c2ccccc2F)c(OC)cc1NC(=O)CN1CCCCC1,16.4µM*,-14.3%,?,0.4%,-57.5*,-19.7%
CCOc1ccc(S(=O)(=O)N(C)CC(=O)NCc2ccco2)cc1,4.3%,-0.3%,-17.2%,-1.9%,-5.3,0.3%
CCCCCCn1c(SCC(=O)NC2CCS(=O)(=O)C2)nc2ccccc2c1=O (configuration not stated),-5.9%,0.4%,-17.0%,.,-18.9,7.4%
CC[C@H](C)/C=C(C)/C=C/C1=CC2=CC(=O)[C@]3(C)OC(=O)[C@@H](C(C)=O)[C@@H]3C2=CO1,-76.1%,-6.9%,2.06µM*,-4.2%,10.3,?
O=C(NCCc1ccccc1)C1CCCN(S(=O)(=O)c2cccc3nsnc23)C1 (configuration not stated),13µM*,3.0%,?,0.5%,0.0,0.6%
COc1cccc(/C=N/NC(=O)NC2CCCCC2)c1O,-19.9%,-0.6%,1.1%,-12.5%,?,-1.6%
O=C(NCCCn1ccnc1)Nc1ccc2c(c1)OCO2,2.7%,-12.5%,13.7%,3.4%,-1.2,-5.8%
O=C(CC(c1ccccc1)c1ccccc1)Nc1ccc(Cl)cn1,18.4µM*,?,?,-14.4%,6.2,14.6µM*
CCC1=Nc2cc(C(=O)NC3CCCC3)ccc2Sc2ccc(Br)cc21,0.731µM*,.,0.731µM*,.,.,.
Cc1ccc(CCNC(=O)CCSCc2ccccc2F)cc1,-10.0%,.,-5.4%,.,.,.
C/C(=N/NC(=O)c1cc(C)[nH]n1)c1ccncc1,-2.5%,0.0%,-10.6%,3.8%,4.2,-0.9%
NS(=O)(=O)c1ccc(NC(=S)NC(=O)c2ccc(Br)o2)cc1,?,14.2%,?,-0.7%,-0.1,-6.6%
CCC1=Nc2cc(C(=O)NCCCOC)ccc2Sc2ccc(Br)cc21,1.3µM*,.,1.3µM*,.,.,.
